Here are results for seven compounds from PubChem BioAssay (EPA / NIEHS).

Experiment [1] can be described thus: APR_HepG2_P-H2AX_72hr: Apredica 72-hour HepG2 Assay for H2AX Phosphorylation (AID 2282916).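 Further: phospho-histone H2A.x immunostain intensity per cell marking DNA damage.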 The settings on record: imaging, actives raise or lower the signal. The method, boiled down:
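HepG2 human liver cells were exposed for 72 hr to compounds at 0.39–200 uM (10 concentrations, duplicate per plate) in 0.5% v/v DMSO. Fixed, permeabilized cells were immunolabeled for phospho-histone H2A.x with Hoechst 33342 and imaged by HCS fluorescence; bidirectional fit versus DMSO.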

Experiment [2] is described as follows: APR_HepG2_MitoMembPot_72hr: Apredica 72-hour HepG2 Assay for Mitochondrial Membrane Potential (AID 2282917). The settings on record: imaging, actives raise or lower the signal. The method, boiled down:
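HepG2 cells dosed 72 hr with compound at 0.39–200 uM in duplicate, 0.5% v/v DMSO final. Mitochondria stained with 250 nM MitoTracker Red CMXRos for 30 min before formaldehyde fixation, imaged by high-content fluorescence; bidirectional fit versus DMSO.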

Experiment [3] can be described thus: APR_HepG2_MitoticArrest_72hr: Apredica 72-hour HepG2 Assay for Mitotic Arrest (AID 2282918). The settings on record: high-content imaging, actives raise or lower the signal. In short, it runs like this: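 HepG2 cells treated 72 h at 0.39–200 uM, 0.5% DMSO final; formaldehyde-fixed, stained with Hoechst 33342 and phospho-histone H3 antibody, imaged by high-content fluorescence; bidirectional fit versus DMSO.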

Experiment [4] can be described thus: APR_HepG2_MicrotubuleCSK_72hr: Apredica 72-hour HepG2 Assay for Microtubule CSK Stabilty (AID 2282919). The conditions noted are these: HepG2 microtubule cytoskeleton, high-content imaging, actives raise or lower the signal. In short, it runs like this: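 HepG2 cells were exposed 72 hr to compound at 0.39–200 uM in duplicate (0.5% DMSO final), then fixed and permeabilized. Alpha-tubulin immunofluorescence was imaged by high-content microscopy, with bidirectional fitting against DMSO and taxol as positive control.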

A short description of experiment [5]: APR_HepG2_P-H2AX_24hr: Apredica 24-hour HepG2 Assay for H2AX Phosphorylation (AID 2282920). The settings on record: high-content imaging, actives raise or lower the signal. The method, boiled down:
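HepG2 cells dosed 24 h at 0.39–200 uM (10 points, duplicate, 0.5% DMSO final). Formaldehyde-fixed and permeabilized, then immunostained for phospho-H2A.x with Hoechst. Fluorescence quantified by high-content imaging, fitted bidirectionally versus DMSO.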

The nature of experiment [6]: APR_HepG2_StressKinase_72hr: Apredica 72-hour HepG2 Assay for Stress Kinase (AID 2282921). The settings on record: HepG2 stress kinase (phospho-c-Jun) imaging, actives raise or lower the signal. In short, it runs like this:
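Cells were exposed for 72 h to ten concentrations (0.39–200 uM, duplicate) at 0.5% v/v DMSO final, then fixed with 3.7% formaldehyde, permeabilized and immunostained for phospho-c-Jun (Cy3 secondary) with Hoechst nuclear counterstain.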

The nature of experiment [7]: APR_HepG2_StressKinase_24hr: Apredica 24-hour HepG2 Assay for Stress Kinase (AID 2282922). The settings on record: HepG2 stress kinase (phospho-c-Jun) imaging, actives raise or lower the signal. In short, it runs like this: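 HepG2 cells exposed 24 h to 0.39–200 uM compound in duplicate (0.5% v/v DMSO final). Cells fixed in 3.7% formaldehyde, permeabilized and immunostained for phospho-c-Jun; read by high-content fluorescence imaging, fitted bidirectionally against DMSO.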

Experiment [8] in a line: APR_HepG2_MitoMass_72hr: Apredica 72-hour HepG2 Assay for Mitochondrial Mass (AID 2282924).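 Further: MitoTracker Red CMXRos stain intensity per cell imaged as mitochondrial mass.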 The conditions noted are these: high-content imaging, actives raise or lower the signal. In short, it runs like this:
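HepG2 cells dosed 72 hr at 0.39–200 uM (0.5% DMSO), in duplicate. MitoTracker Red CMXRos 250 nM loaded 30 min before formaldehyde fixation; high-content fluorescence imaging, bidirectional fit versus DMSO.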

Experiment [9] in a line: APR_HepG2_NuclearSize_72hr: Apredica 72-hour HepG2 Assay for Nuclear Size (AID 2282925). The settings on record: high-content imaging, actives raise or lower the signal. In short, it runs like this:
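HepG2 cells dosed 72 h at 0.39–200 uM (10 concentrations, duplicate) in 0.5% v/v DMSO final. Fixed, Hoechst 33342-stained nuclei imaged; nuclear diameter measured by automated image analysis. Bidirectional fit versus DMSO.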

Experiment [10] in a line: ATG_CRE_CIS: Attagene CIS-FACTORIAL HepG2 Assay for human cAMP Responsive Element (CRE) binding protein 3 (AID 2282926). The settings on record: HepG2 CRE cis-reporter, Attagene multiplexed mRNA; actives raise or lower the signal. In short, it runs like this:
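HepG2 cells transiently transfected with cis-element-driven multiple reporter transcription units; CRE reporter mRNA measured 24 h after dosing by RT-PCR, 6-FAM labelling, HpaI digestion and capillary electrophoresis. Bidirectional fit versus DMSO baseline.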

Experiment [11] addresses CCAAT/enhancer-binding protein beta (Homo sapiens) (UniProt P17676). Kind of experiment: ATG_C_EBP_CIS: Attagene CIS-FACTORIAL HepG2 Assay for human CCAAT/Enhancer Binding Protein (C/EBP) beta (AID 2282927). The settings on record: HepG2 Attagene cis-factorial transcription factor reporter; actives raise or lower the signal. The method, boiled down: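 Transiently transfected HepG2 (MRTU library, endogenous TF-driven promoters); 24 h dosing; total RNA → oligo(dT) RT → PCR → 6-FAM primer extension → HpaI digest → CE; fit bidirectionally vs DMSO.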

The nature of experiment [12]: ATG_CMV_CIS: Attagene CIS-FACTORIAL HepG2 Assay for human CMV (Internal Marker) (AID 2282928).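 Further: endpoint acts as a background internal control marker rather than a target.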 The settings on record: HepG2 CMV promoter reporter, transcription factor profiling; actives raise or lower the signal. The method, boiled down: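 Cell system: HepG2, transiently transfected multiple reporter units under cis promoters. Exposure: 24 h. Detection: RT-PCR, FAM labeling, HpaI digestion, capillary electrophoresis. Analysis: bidirectional, DMSO baseline.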

A short description of experiment [13]: ATG_DR4_LXR_CIS: Attagene CIS-FACTORIAL HepG2 Assay for human Liver X Receptor (LXR), DR4 submotif (AID 2282929). The settings on record: HepG2 Attagene DR4 cis-reporter, mRNA transcription; actives raise or lower the signal. The method, boiled down: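 Transiently transfected HepG2 liver cells; cis-regulated reporters; 24 h dosing. RT-PCR plus CE read-out of reporter mRNA. DMSO baseline, bidirectional curve fitting.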

Experiment [14] has as its target Aryl hydrocarbon receptor (Homo sapiens) (UniProt P35869). Kind of experiment: ATG_Ahr_CIS: Attagene CIS-FACTORIAL HepG2 Assay for human Aryl Hydrocarbon Receptor (Ahr) (AID 2282930). The settings on record: HepG2 AhR cis-factorial reporter transcription; actives raise or lower the signal. The method, boiled down: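 Read-out: reporter mRNA quantified by RT-PCR with fluorescent primer extension and capillary electrophoresis. Human HepG2 liver cells carried transfected cis-promoter reporter units and were exposed to chemical for 24 h; gain or loss fitted relative to DMSO.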

Experiment [15] in a line: ATG_AP_2_CIS: Attagene CIS-FACTORIAL HepG2 Assay for human Activator Protein 2 (AP-2) (AID 2282932). The settings on record: HepG2 AP-2 cis-reporter, Attagene transcription factor profiling; actives raise or lower the signal. The method, boiled down: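 Multiplexed mRNA reporter assay in HepG2: cis-regulated units report endogenous factor activity after 24 h treatment. Fluorescence from capillary electrophoresis of RT-PCR products gives the signal, with DMSO as baseline.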

Experiment [16] can be described thus: ATG_BRE_CIS: Attagene CIS-FACTORIAL HepG2 Assay for human Bone Morphogenetic Protein (BMP) Response Element (BRE) (AID 2282933). The settings on record: HepG2 BMP response element reporter, Attagene transcription factor profiling; actives raise or lower the signal. In short, it runs like this:
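A HepG2 multiplex reporter system measured inducible reporter mRNA 24 h post-dosing. Detection: RT-PCR, 6-FAM primer extension, HpaI digestion, capillary electrophoresis. Activity fitted bidirectionally relative to DMSO.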

A short description of experiment [17]: APR_HepG2_p53Act_72hr: Apredica 72-hour HepG2 Assay for p53 Activation (AID 2282923).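 Further: average cellular p53 protein immunofluorescence intensity in HepG2 cells.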 The conditions noted are these: high-content imaging, actives raise or lower the signal. In short, it runs like this: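 Cells were dosed for 72 hr with compounds at 0.39–200 uM in duplicate (final DMSO 0.5% v/v), then fixed in 3.7% formaldehyde, permeabilized with Triton X-100 and immunostained for p53 (Cy5) with Hoechst 33342 nuclear counterstain.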

In experiment [18] the target is Retinoic acid receptor alpha (Homo sapiens) (UniProt P10276). The experiment in a line: ATG_DR5_RAR_CIS: Attagene CIS-FACTORIAL HepG2 Assay for human Retinoic Acid Receptor Alpha (RARE), DR5 submotif (AID 2282934). The conditions noted are these: HepG2 Attagene cis-factorial RARE DR5 reporter, mRNA; actives raise or lower the signal. In short, it runs like this:
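Read-out: DR5-driven reporter transcript measured by RT-PCR, 6-FAM primer extension, HpaI digest and capillary electrophoresis. Human HepG2 liver cells carry transiently transfected cis-element reporter constructs; dosing lasts 24 h. Gain or loss of signal fitted against DMSO baseline.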

Experiment [19] in a line: ATG_AP_1_CIS: Attagene CIS-FACTORIAL HepG2 Assay for human Activator Protein 1 (AP-1) (AID 2282931). The settings on record: HepG2 Attagene cis-factorial AP-1 reporter mRNA; actives raise or lower the signal. In short, it runs like this:
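We transfected HepG2 cells transiently with a set of cis-regulated reporter transcription units, dosed them for 24 h, and quantified reporter mRNA via RT-PCR and capillary electrophoresis, scoring gain or loss of signal relative to DMSO.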

Molecules are shown by their SMILES. The source made the active and inactive calls. How the source made its calls: active means hit-call score of the fitted dose curve at least 0.9, where 1 is the maximum; inactive means score below 0.9.

Sequence of CCAAT/enhancer-binding protein beta (Homo sapiens) (P17676 whole entry, looked up): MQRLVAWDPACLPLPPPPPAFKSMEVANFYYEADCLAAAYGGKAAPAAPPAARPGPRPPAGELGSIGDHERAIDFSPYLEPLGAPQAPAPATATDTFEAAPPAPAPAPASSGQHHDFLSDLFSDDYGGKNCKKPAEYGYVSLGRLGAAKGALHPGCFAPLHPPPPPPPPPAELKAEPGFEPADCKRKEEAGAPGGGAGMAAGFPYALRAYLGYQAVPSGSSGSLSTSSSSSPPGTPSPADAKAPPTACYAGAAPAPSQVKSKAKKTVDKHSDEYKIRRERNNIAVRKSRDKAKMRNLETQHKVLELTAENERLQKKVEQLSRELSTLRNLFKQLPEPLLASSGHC
Sequence of Retinoic acid receptor alpha (Homo sapiens) (P10276 whole entry, looked up): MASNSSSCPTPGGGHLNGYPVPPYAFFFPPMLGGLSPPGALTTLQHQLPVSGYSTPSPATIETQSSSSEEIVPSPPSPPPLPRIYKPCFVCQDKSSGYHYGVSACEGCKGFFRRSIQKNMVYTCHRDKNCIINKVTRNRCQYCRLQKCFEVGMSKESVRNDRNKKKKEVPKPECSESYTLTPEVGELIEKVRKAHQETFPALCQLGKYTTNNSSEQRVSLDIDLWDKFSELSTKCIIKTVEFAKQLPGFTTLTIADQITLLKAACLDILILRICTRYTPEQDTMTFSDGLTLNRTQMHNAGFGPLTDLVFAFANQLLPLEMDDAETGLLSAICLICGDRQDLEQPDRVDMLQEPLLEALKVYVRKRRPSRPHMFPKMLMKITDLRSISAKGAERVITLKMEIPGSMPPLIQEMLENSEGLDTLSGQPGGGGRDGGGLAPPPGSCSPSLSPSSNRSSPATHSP
Sequence of Aryl hydrocarbon receptor (Homo sapiens) (P35869 whole entry, looked up): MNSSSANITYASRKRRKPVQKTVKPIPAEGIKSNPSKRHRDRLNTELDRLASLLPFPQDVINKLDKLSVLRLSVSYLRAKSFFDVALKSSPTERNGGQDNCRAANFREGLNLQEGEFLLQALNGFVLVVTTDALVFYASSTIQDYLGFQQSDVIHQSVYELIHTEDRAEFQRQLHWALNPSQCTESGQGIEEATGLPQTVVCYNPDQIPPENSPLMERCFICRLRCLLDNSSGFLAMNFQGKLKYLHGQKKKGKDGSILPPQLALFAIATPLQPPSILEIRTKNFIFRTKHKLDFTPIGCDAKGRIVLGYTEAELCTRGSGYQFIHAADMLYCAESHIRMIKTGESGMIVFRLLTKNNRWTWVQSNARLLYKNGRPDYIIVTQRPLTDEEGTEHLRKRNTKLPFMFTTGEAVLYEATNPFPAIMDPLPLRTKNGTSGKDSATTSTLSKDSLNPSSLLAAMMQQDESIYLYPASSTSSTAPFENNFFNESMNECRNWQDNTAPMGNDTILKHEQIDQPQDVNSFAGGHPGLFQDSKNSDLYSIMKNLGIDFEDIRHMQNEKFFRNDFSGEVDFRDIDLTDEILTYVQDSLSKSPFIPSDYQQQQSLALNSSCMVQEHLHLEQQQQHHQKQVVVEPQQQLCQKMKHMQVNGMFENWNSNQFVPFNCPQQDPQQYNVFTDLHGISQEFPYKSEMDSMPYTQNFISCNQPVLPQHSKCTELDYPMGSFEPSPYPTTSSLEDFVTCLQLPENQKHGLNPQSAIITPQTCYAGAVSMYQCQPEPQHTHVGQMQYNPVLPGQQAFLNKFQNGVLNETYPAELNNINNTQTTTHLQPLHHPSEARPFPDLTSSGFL

For the compound `CNC(=O)CSP(=S)(OC)OC`, the compound was classed as inactive in experiment [1], in experiment [2], in [3], in experiment [4], in [5] and in [6]. In addition, the compound was classed as inactive in experiment [7], in [8], in [9], in [10], in experiment [11] and in [12]. In addition, the call in experiment [13], in experiment [14], in [15] and in [16] was inactive.

For orientation: AC50 means the concentration at which the activity in the assay is half-maximal. For the compound `C[C@H]1[C@H](c2ccc(Cl)cc2)SC(=O)N1C(=O)NC1CCCCC1`, the compound was classed as inactive in experiment [1], in experiment [3], in [5], in experiment [6], in [7] and in [17]. Further, the call in experiment [8], in experiment [9], in experiment [10], in experiment [11], in [14] and in experiment [15] was inactive. In [18], the outcome was inactive. Also, the half-maximal activity concentration (AC50) in [2] was 100 µM (active); in [4] it was 44.5 µM (active); in [12], 13.8 µM (active); in [13], 81.4 µM (active); in experiment [16], 17.7 µM (active).

Turning to `O=C(O)CCCOc1ccc(Cl)cc1Cl`, the result in experiment [1], in experiment [2], in [3], in [4], in experiment [5] and in [6] was inactive. Besides, the call in [7], in experiment [17], in experiment [8], in [9], in [10] and in [11] was inactive. For the same compound, the compound was called inactive in experiment [12], in experiment [13], in experiment [14], in experiment [15], in experiment [16] and in [18].

With `O=[N+]([O-])/N=C1\NCCN1Cc1ccc(Cl)nc1`, the compound was classed as inactive in [1], in [2], in experiment [3], in [4], in experiment [5] and in experiment [6]. The call in experiment [7], in experiment [8], in [9], in experiment [10], in experiment [11] and in experiment [12] was inactive. In addition, the result in experiment [13], in experiment [15], in experiment [16] and in experiment [18] was inactive.

Regarding `CNC(=O)Oc1cccc(N=CN(C)C)c1`, the AC50 is 107 µM (active) in [1]; 106 µM (active) in experiment [5]; 50 µM (active) in experiment [10]; 50 µM (active) in experiment [11]; 50 µM (active) in [12]; 93.9 µM (active) in experiment [14]. Also, the figures for the concentration at half-maximal activity (AC50) in experiment [19] and in experiment [16] were 77.5 µM (active) and 58.3 µM (active), respectively. Besides, the compound was classed as inactive in experiment [2], in experiment [3], in experiment [4], in experiment [6], in experiment [7] and in experiment [17]. Besides, the call in experiment [8], in experiment [9], in experiment [13], in experiment [15] and in experiment [18] was inactive.

Turning to `Cc1[nH]c(=O)n(C(C)(C)C)c(=O)c1Cl`, the compound was called inactive in experiment [1], in [2], in [3], in [4], in [5] and in experiment [6]. Further, the call in [7], in experiment [8], in experiment [9], in experiment [12], in experiment [13] and in experiment [14] was inactive. Moreover, the result in experiment [15] and in experiment [18] was inactive. Moreover, the figures for the concentration at half-maximal activity (AC50) in experiment [10], in [11] and in experiment [16] were 30.3 µM (active), 31.3 µM (active) and 50.5 µM (active), respectively.

In the case of `O=C1c2ccccc2C(=O)N1SC(Cl)(Cl)Cl`, the result in experiment [1], in [3], in experiment [4], in experiment [5], in experiment [6] and in experiment [7] was inactive. For the same compound, the compound was called inactive in [17], in [8], in experiment [9], in [10], in [11] and in [12]. The compound was classed as inactive in experiment [13], in [14], in experiment [15], in experiment [16] and in experiment [18]. The AC50 in experiment [2] was 10.4 µM (active).
